Reference: PubChem BioAssay (NCI)
About 83,000 compounds went through this panel and 20% of them were active in at least one assay; those are over-represented in the sample as a whole.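 Compound tested at a single concentration for 48 hours in 96-well plates; a percent growth value below 10 was scored as active.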 A number with no mark means an inactive call. Calls of active or inactive are those of the source.

Test system: CCRF-CEM leukemia
Assay: NCI-60 one-dose screen, 48 h (100 = growth as untreated, 0 = no growth, -100 = all killed)
Conditions: 10 µM unless noted
Description: Growth inhibition of the CCRF-CEM human tumor cell line is measured as a screen for anti-cancer activity. Cells are grown in 96 well plates and exposed to the test compound for 48 hours. Compounds are tested at a single concentration, which is 10^-5 M for most compounds. The reported endpoint is percent growth (GI% or GIPRCNT), where numbers from 0 - 100% represent growth inhibition, and numbers from -100% - 0 represent cell death. For example, a value of 40 represents 60% growth inhibition. A value of 0 means no net growth occurred over the course of the experiment. A value of -40 indicates 40% of cells at the beginning of the experiment died by the end of the experiment. A value of -100 means all cells are dead at the end of the experiment.
NCI-60 Human Tumor Cell Lines Screen was performed using the standard one-dose NCI protocol, which is described in more detail at https://dtp.cancer.gov/discovery_development/nci-60/default.htm.
Compounds with GIPRCNT values below 10 were considered active. Activity score was based on GIPRCNT using the following formula: […]
Score is 0 for GIPRCNT values of 100 or above, 50 for GIPRCNT values of 0, and 100 for GIPRCNT values of -100.

| Structure (SMILES) | growth |
| --- | --- |
| N#CCNC(=O)c1ccc(-c2ccnc(Nc3ccc(N4CCOCC4)cc3)n2)cc1 | 15.7% |
| O=c1nc2c(-c3nc4ccccc4s3)n[nH]n2c2sc3c(c12)CCCC3 | 79.8% |
| N#Cc1c(NC(=O)c2cccs2)[n+]([O-])c2ccc(F)cc2[n+]1[O-] | 77.7% |
| Cc1ccccc1N1C(c2ccccc2)=NNC12C=CC(=O)C=C2Cl (stereo not given) | 101% |
| O=S1(=O)OC(c2cc(Cl)c(O)c(Br)c2)(c2cc(Cl)c(O)c(Br)c2)c2ccccc21 | 93.6% |
| CCc1ccc(/C=C/c2ccc(O)c3ncccc23)[n+](C)c1 | 22.8% |
| CCc1cc2c(c3ccc(C(=O)CBr)cc13)CCCC2 | 114% |
| COC(=O)CNC(=O)[C@@H](OC)[C@@H]1Cc2cc3cc(OC4CC(OC5CC(O)C(O)C(C)O5)C(O)C(C)O4)c(C)c(O)c3c(O)c2C(=O)[C@H]1OC1CC(OC2CC(OC3CC(C)(O)C(O)C(C)O3)C(O)C(C)O2)C(O)C(C)O1 (stereo not given in full) | 18% |
| CC(C)c1cc(CNc2nc(Nc3cc(C4CC4)[nH]n3)cc(N3CCN(C)CC3)n2)on1 | 8.07% (active) |
| CN[C@@H]1C[C@H]2O[C@@](C)([C@@H]1OC)n1c3ccccc3c3c4c(c5c6ccccc6n2c5c31)C(=O)N[C@H]4O | 0.26% (active) |
| COC[C@@H](C)n1c(C2CCOCC2)nc2c1C1C=C(OC)C(c3c(C)noc3C)=CC1N=C2 (stereo not given in full) | 50.8% |
| Cc1cc(Nc2cc(N3CCN(C)CC3)nc(Sc3ccc(NC(=O)C4CC4)cc3)n2)n[nH]1 | 35.6% |
| COc1ccc2nc3cc(Cl)ccc3c(Nc3ccc(N(C)C)cc3)c2c1 | 57.5% |
| NC1=Nc2ccccc2N(O)N1 | 105% |
| ClCc1ccc(-c2ccc(Cn3cnc4nc(Cl)nc(Cl)c43)cc2)cc1 | -48.5% (active) |
| C=CC(=O)Nc1cccc(Nc2nc(Nc3ccc(N4CCN(C(C)=O)CC4)cc3OC)ncc2C(F)(F)F)c1 | 19.2% |
| c1cc(OCCN2CCCCC2)cc(-c2n[nH]c3ccc(-c4ncn[nH]4)cc23)c1 | 84.9% |
| COC(=O)c1ccc2c(C(=Nc3ccc(N(C)C(=O)CN4CCN(C)CC4)cc3)c3ccccc3)c(O)[nH]c2c1 | 40.4% |
| C/C(=C(/c1ccc(Cl)cc1)c1ccc(OCCN2CCCC2)cc1)c1ccccc1 | 59.2% |
| O=C(NOCCO)c1ccc2cncn2c1Nc1ccc(I)cc1F | 77.1% |

| Structure (SMILES) | growth |
| --- | --- |
| COC(=O)[C@]12CC[C@@H](C)[C@H](C)[C@@H]1C1=CC[C@@H]3[C@@]4(C)C(C=O)=C[C@@](C)(COS(C)(=O)=O)C4=CC[C@@]3(C)[C@]1(C)CC2 | -1.17% (active) |
| O=C(COc1cccc(/C=C2\Cc3ccc(Cl)cc3C2=O)c1)Nc1nccs1 | 77.1% |
| N#Cc1c(-c2ccc(C(F)(F)F)cc2)c(F)c(NCCC2CCC(O)C2)n2c1nc1ccccc12 (stereo not given) | 17.9% |
| CC12O[C@H](C[C@@H](OC(=O)CCC(=O)O)[C@H]1O)n1c3ccccc3c3c4c(c5c6ccccc6n2c5c31)C(=O)NC4=O | 7.97% (active) |
| Cc1ccc(-[n+]2c3cc(N)c(C)cc3nc3cc(C)c(Nc4ccccc4)cc32)cc1 | 1.93% (active) |
| CCCCn1c(C)nc2cc(Nc3nc(N4CCCCC4)nc4nc[nH]c34)ccc21 | 46.6% |
| CCn1cc(-c2ccnc3[nH]c(-c4cccc(CN(C)C)c4)cc23)c(-c2ccc(NC(=O)N(C)C)cc2)n1 | 4.15% (active) |
| CCOC(=O)Sc1ncnc2nc[nH]c12 | 13.5% |
| CC1CCC(n2cnc3c(Cl)ncnc32)O1 (stereo not given) | 85.8% |
| Cn1ccnc1C(=O)/C=C/c1ccc(CC(=O)Nc2ccc(Br)cc2)cc1 | 11.9% |
| C=CC(=O)Nc1cc2c(Nc3ccc(F)c(Cl)c3)ncnc2cc1OCCCN1CCOCC1 | 4.44% (active) |
| CC(C)[C@@H]1CC[C@@H]2[C@@H]1[C@H](OC(=O)/C=C/c1ccccc1)[C@]1(C(C)C)C[C@@H](OC(=O)CO)[C@@]2(C)O1 | 77.1% |
| COc1cnc2c(c1)C(=O)c1c-2n(CCCN2CCC(N)CC2)c(=O)c2cc([N+](=O)[O-])ccc12 | 1.69% (active) |
| CN(C)CCOC(=O)Nc1nc2ccc(Sc3ccccc3)cc2[nH]1 | 22.4% |
| O=C(Nc1cn[nH]c1-c1nc2ccc(CN3CCOCC3)cc2[nH]1)NC1CC1 | 13.9% |
| CCN1CCN(CCCN(C[C@H]2Cc3ccccc3CN2)[C@H]2CCCc3cccnc32)CC1 | 79.6% |
| CC(N)C(Cc1ccccc1)c1ccc(Cl)cc1 (stereo not given) | 91.2% |
| COc1cc2ncnc(Oc3cccc(NC(=O)Nc4cc(C(C)(C)C(F)(F)F)on4)c3)c2cc1OC | 39.7% |
| O=C(O)c1ccc(Nc2ncc3c(n2)-c2ccc(Cl)cc2C(c2c(F)cccc2F)=NC3)cc1 | 36.6% |
| Cc1cc(-c2cc(OC(=O)c3ccccc3)ccc2Cl)cc2nnc(Nc3ccc(OCCN4CCCC4)cc3)nc12 | 3.09% (active) |
